Results on eight compounds are retold here after PubChem BioAssay (NCI).

Experiment [1] is described as follows: NCI Yeast Anticancer Drug Screen. Data for the rad50 strain (AID 155).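 Further: 0% = growth of vehicle-only cultures of the same strain.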 The settings on record: S. cerevisiae rad50 strain growth inhibition, stronger effect = higher value. The method, boiled down:
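Vehicle-treated cultures provide the reference for the growth inhibition reported for compound-exposed, repair-deficient yeast.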

Experiment [2] in a line: NCI Yeast Anticancer Drug Screen. Data for the mec2-1 strain (AID 157). Particulars: S. cerevisiae mec2-1 strain, stronger effect = higher value. The method, boiled down:
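Strain: mec2-1 (DNA repair/cell cycle alteration). Compound exposure, then growth measured; inhibition expressed relative to vehicle.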

The nature of experiment [3]: NCI Yeast Anticancer Drug Screen. Data for the sgs1 mgt1 strain (AID 161).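 Further: 0% = growth of cultures given vehicle only.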 Particulars: S. cerevisiae sgs1 mgt1 strain, stronger effect = higher value. The method, boiled down: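 Mutant yeast exposed to compound; growth scored against vehicle-only wells.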
The nature of experiment [4]: NCI Yeast Anticancer Drug Screen. Data for the cln2 rad14 strain (AID 165).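 Further: 0% = growth equal to vehicle treated cultures.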 Particulars: S. cerevisiae cln2 rad14 strain, stronger effect = higher value. The method, boiled down: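 Compounds are applied to the cln2 rad14 yeast strain, and growth is then compared with that of vehicle-treated cultures to give inhibition.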
Experiment [5] is described as follows: NCI Yeast Anticancer Drug Screen. Data for the bub3 strain (AID 167). Particulars: S. cerevisiae bub3 mutant strain, stronger effect = higher value. The method, boiled down:
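Mutant yeast screening strain plus compound; vehicle-treated cultures serve as the 0% inhibition reference.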

Experiment [6] in a line: NCI Yeast Anticancer Drug Screen. Data for the mlh1 rad18 strain (AID 175). The settings on record: S. cerevisiae mlh1 rad18 strain growth inhibition, stronger effect = higher value. The method, boiled down:
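Read-out is yeast growth inhibition, calculated against vehicle-only controls. The compound was applied to a strain engineered with DNA damage repair alterations.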

The mark [7] stands for this setting: at 5.0 µM (retest, dose inferred, filed as 0.5).
The mark [8] stands for this setting: at 50.0 µM (retest, dose inferred, filed as 5.0).

Values joined by “and” are separate entries in the source; they are usually repeats but may differ in a detail not shown here. Equal entries are not always repeated. This is part of a sample that, as a whole, favours compounds with a hit. Of some 79,000 tested, about 15% had one in any assay. Some structures have more than one record in an assay (separate samples or runs), and their calls can disagree. Active and inactive are the calls of the source. No stated cut-off is given here; in the data, active means growth inhibition above about 70%; inactive means the rest.

`O=P(Nc1cccc(Cl)c1)(Oc1ccccc1)N(CCCl)CCCl` (centres undefined): the growth inhibition in experiment [1] (setting [7]) is 40% (inactive); in experiment [1] (setting [8]) it was 40% (inactive); in experiment [1] (at 50.0 µM), 90.2% (active); in experiment [2] (setting [7]) it was 30% (inactive); in experiment [2] (setting [8]), 30% (inactive); in experiment [2] (at 50.0 µM) it was 90.2% (active). The growth inhibition was 43% (inactive) in experiment [3] (setting [7]); 43% (inactive) in experiment [3] (setting [8]); 92.1% (active) in experiment [3] (at 50.0 µM); 20% (inactive) in experiment [4] (setting [7]); 20% (inactive) in experiment [4] (setting [8]); 89.8% (active) in experiment [4] (at 50.0 µM). Moreover, the growth inhibition in experiment [5] (setting [7]) was 26% (inactive); in experiment [5] (setting [8]), 26% (inactive); in experiment [5] (at 50.0 µM), 88.7% (active); in experiment [6] (setting [7]), 21% (inactive); in experiment [6] (setting [8]), 21% (inactive); in experiment [6] (at 50.0 µM), 88.2% (active).

On to `Cc1c([C@H](C)[C@@H]2NC[C@@H](C)C[C@H]2O)ccc2c1C[C@H]1[C@H]2CC=C2C[C@@H](O)CC[C@@]21C`, for which the growth inhibition in experiment [1] (setting [7]) was 10% (inactive) and -5% (inactive); in experiment [1] (setting [8]), 71% (active) and 36% (inactive); in experiment [1] (at 50.0 µM), 84.3% (active) and 88.5% (active); in experiment [2] (setting [7]) it was -1% (inactive); in experiment [2] (setting [8]), 52% (inactive) and 0% (inactive); in experiment [2] (at 50.0 µM), 75.2% (active) and 79.2% (active). Also, the growth inhibition in experiment [3] (setting [7]) is 7% (inactive) and -12% (inactive); in experiment [3] (setting [8]), 85% (active) and 6% (inactive); in experiment [3] (at 50.0 µM), 76.8% (active) and 86.2% (active); in experiment [4] (setting [7]), -6% (inactive) and -7% (inactive); in experiment [4] (setting [8]), 58% (inactive) and 8% (inactive); in experiment [4] (at 50.0 µM), 77.3% (active) and 82.8% (active). Besides, the growth inhibition in experiment [5] (setting [7]) was 11% (inactive) and -18% (inactive); in experiment [5] (setting [8]), 74% (active) and 1% (inactive); in experiment [5] (at 50.0 µM), 86.2% (active) and 19.4% (inactive); in experiment [6] (setting [7]), 2% (inactive) and 0% (inactive); in experiment [6] (setting [8]), 59% (inactive) and 40% (inactive); in experiment [6] (at 50.0 µM), 85% (active) and 87.5% (active).

For `CC1C(=O)OCC1(C)O` (centres undefined), the growth inhibition in experiment [1] (setting [7]) was 1% (inactive); in experiment [1] (setting [8]), -2% (inactive); in experiment [1] (at 50.0 µM), -15.2% (inactive); in experiment [2] (setting [7]), 1% (inactive); in experiment [2] (setting [8]), 0% (inactive); in experiment [2] (at 50.0 µM) it was -11.7% (inactive). The growth inhibition was -4% (inactive) in experiment [3] (setting [7]); 0% (inactive) in experiment [3] (setting [8]); -5.55% (inactive) in experiment [3] (at 50.0 µM); 1% (inactive) in experiment [4] (setting [7]); 0% (inactive) in experiment [4] (setting [8]); 0.75% (inactive) in experiment [4] (at 50.0 µM). Besides, the growth inhibition in experiment [5] (setting [7]) is 2% (inactive); in experiment [5] (setting [8]), 2% (inactive); in experiment [5] (at 50.0 µM), 46% (inactive); in experiment [6] (setting [7]) it was 4% (inactive); in experiment [6] (setting [8]), 3% (inactive); in experiment [6] (at 50.0 µM), -21.6% (inactive).

For the compound `C=C1C(C)C2C(Cc3ccccc3)NC(=O)C23C(OC(C)=O)C=CC(C)(O)C(=O)C(C)C/C=C/C3C1O` (centres undefined), the growth inhibition in experiment [1] (setting [7]) was 72% (active); in experiment [1] (setting [8]), 96% (active); in experiment [1] (at 50.0 µM) it was 88.8% (active); in experiment [2] (setting [7]), 57% (inactive); in experiment [2] (setting [8]), 96% (active); in experiment [2] (at 50.0 µM) it was 90.1% (active). The growth inhibition in experiment [3] (setting [7]) was 58% (inactive); in experiment [3] (setting [8]), 97% (active); in experiment [3] (at 50.0 µM), 89.2% (active); in experiment [4] (setting [7]) it was 80% (active); in experiment [4] (setting [8]) it was 96% (active); in experiment [4] (at 50.0 µM) it was 85.2% (active). For the same compound, the growth inhibition was 71% (active) in experiment [5] (setting [7]); 98% (active) in experiment [5] (setting [8]); 84% (active) in experiment [5] (at 50.0 µM); 80% (active) in experiment [6] (setting [7]); 96% (active) in experiment [6] (setting [8]); 84.1% (active) in experiment [6] (at 50.0 µM).

Regarding `CN1CSC(=S)N(C)C1`, the growth inhibition is 21% (inactive) in experiment [1] (setting [7]); 95% (active) in experiment [1] (setting [8]); 97.3% (active) in experiment [1] (at 50.0 µM); 19% (inactive) in experiment [2] (setting [7]); 99% (active) in experiment [2] (setting [8]); 99.5% (active) in experiment [2] (at 50.0 µM). In addition, the growth inhibition is 17% (inactive) in experiment [3] (setting [7]); 97% (active) in experiment [3] (setting [8]); 95.9% (active) in experiment [3] (at 50.0 µM); 13% (inactive) in experiment [4] (setting [7]); 98% (active) in experiment [4] (setting [8]); 94.3% (active) in experiment [4] (at 50.0 µM). In addition, the growth inhibition in experiment [5] (setting [7]) is 4% (inactive); in experiment [5] (setting [8]), 96% (active); in experiment [5] (at 50.0 µM), 99.5% (active); in experiment [6] (setting [7]), 4% (inactive); in experiment [6] (setting [8]), 96% (active); in experiment [6] (at 50.0 µM), 95.7% (active).

In the case of `CCN1CCC(O)(c2ccc(Cl)c(Cl)c2)C(C(=O)c2ccc(Cl)c(Cl)c2)C1` (centres undefined), the growth inhibition in experiment [1] (setting [7]) is 75% (active); in experiment [1] (setting [8]), 99% (active); in experiment [1] (at 50.0 µM), 99.7% (active); in experiment [2] (setting [7]), 57% (inactive); in experiment [2] (setting [8]), 100% (active); in experiment [2] (at 50.0 µM), 99.6% (active). Moreover, the growth inhibition in experiment [3] (setting [7]) was 78% (active); in experiment [3] (setting [8]), 99% (active); in experiment [3] (at 50.0 µM), 99.7% (active); in experiment [4] (setting [7]), 60% (inactive); in experiment [4] (setting [8]), 99% (active); in experiment [4] (at 50.0 µM), 98.9% (active). Further, the growth inhibition in experiment [5] (setting [7]) was 71% (active); in experiment [5] (setting [8]) it was 98% (active); in experiment [5] (at 50.0 µM), 98.8% (active); in experiment [6] (setting [7]), 54% (inactive); in experiment [6] (setting [8]), 99% (active); in experiment [6] (at 50.0 µM) it was 99.6% (active).

Turning to `ClCCN(CCCl)c1ccc(CN2CCCN(Cc3ccc(N(CCCl)CCCl)cc3Cl)C2c2ccncc2)c(Cl)c1`, the growth inhibition in experiment [1] (setting [7]) was 2% (inactive); in experiment [1] (setting [8]), 91% (active); in experiment [1] (at 50.0 µM) it was 93.5% (active); in experiment [2] (setting [7]), 4% (inactive); in experiment [2] (setting [8]) it was 96% (active); in experiment [2] (at 50.0 µM), 96.8% (active). The growth inhibition in experiment [3] (setting [7]) was -4% (inactive); in experiment [3] (setting [8]), 96% (active); in experiment [3] (at 50.0 µM), 93.9% (active); in experiment [4] (setting [7]) it was -5% (inactive); in experiment [4] (setting [8]) it was 94% (active); in experiment [4] (at 50.0 µM) it was 43.9% (inactive). For the same compound, the growth inhibition in experiment [5] (setting [7]) was 0% (inactive); in experiment [5] (setting [8]), 93% (active); in experiment [5] (at 50.0 µM), 1.9% (inactive); in experiment [6] (setting [7]), 9% (inactive); in experiment [6] (setting [8]) it was 95% (active); in experiment [6] (at 50.0 µM), 97.1% (active).

On to `C1CC[CH]([Sn]([CH]2CCCCC2)[CH]2CCCCC2)CC1.C1CC[CH]([Sn]([CH]2CCCCC2)[CH]2CCCCC2)CC1`, for which the growth inhibition in experiment [1] (setting [7]) is 2% (inactive); in experiment [1] (setting [8]), 34% (inactive); in experiment [1] (at 50.0 µM) it was 31.5% (inactive); in experiment [2] (setting [7]), 0% (inactive); in experiment [2] (setting [8]) it was 34% (inactive); in experiment [2] (at 50.0 µM), 63.3% (inactive). Moreover, the growth inhibition in experiment [3] (setting [7]) is 4% (inactive); in experiment [3] (setting [8]), 17% (inactive); in experiment [3] (at 50.0 µM) it was 75.7% (active); in experiment [4] (setting [7]), 3% (inactive); in experiment [4] (setting [8]) it was -9% (inactive); in experiment [4] (at 50.0 µM) it was -30.2% (inactive). Further, the growth inhibition in experiment [5] (setting [7]) is 3% (inactive); in experiment [5] (setting [8]), -2% (inactive); in experiment [5] (at 50.0 µM), 9.5% (inactive); in experiment [6] (setting [7]), 0% (inactive); in experiment [6] (setting [8]), 4% (inactive); in experiment [6] (at 50.0 µM), 87.9% (active).
